Here are results for ten compounds from PubChem BioAssay (NCATS).

The nature of assay [1]: Viability counterscreen for antagonist of constitutive androstane receptor (CAR) against the NCATS DSHEA and TCM libraries (AID 1794837).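 Also: compound exposure lasted 24 h before viability reading; 0% is about no effect.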 In a few lines:
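Cells: HepG2 line carrying CYP2B6 reporter and hCAR, seeded and attached 5 h. Then pin-transferred test substances plus agonist CITCO at 48 uM final; 24 h incubation; fluorogenic viability reagent, 1 h.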
Background: The purpose of a counterscreen is to sort out artefacts and off-target activity.

Assay [2] can be described thus: Viability counterscreen for agonist of constitutive androstane receptor (CAR) against the NCATS DSHEA and TCM libraries (AID 1794838).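 Also: HepG2 cells with CYP2B6 reporter and hCAR plus 0.75 µM PK11195 antagonist; 0% is about no effect.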 In a few lines:
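Cell health was measured as CellTiter-Fluor signal in HepG2-CYP2B6-hCAR cells treated for 24 h with substances alongside the hCAR antagonist PK11195 (0.75 uM final).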

Assay [3] is described as follows: HepG2 viability counterscreen (readout 2: ATP content) against the NCATS DSHEA and TCM libraries (AID 1794840). Also: 0% is about no effect. In a few lines:
(§1)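 Same wells read twice: first fluorescence from cleaved GF-AFC substrate (25 uM final, 30 min, 37C) for live-cell protease, then CellTiter-Glo luminescence after 30 min at room temperature for ATP. HepG2 cells were exposed ~24 h to substances.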

A short description of assay [4]: HepG2 viability counterscreen (readout 1: protease activity) against the NCATS DSHEA and TCM libraries (AID 1794841).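 Also: cells exposed to compounds for about 24 h before the protease read; 0% is about no effect.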 In a few lines: as §1
Assay [5] has as its target Cytochrome P450 3A4 (Homo sapiens) (UniProt P08684). The experiment in a line: qHTS for inhibitors of CYP3A4 against the NCATS DSHEA and TCM libraries (AID 1919971). Also: potency is read from the fitted curve at half-maximal effect. The procedure, abridged:
(§2)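 Read-out is luminescence after P450-Glo detection (30 min, RT). Before that: 15 min compound–enzyme preincubation, then 30-45 min reaction with 1x NADPH regeneration solution, substrate concentration isoform-specific.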

Assay [6] deals with Cytochrome P450 2D6 (Homo sapiens) (UniProt P10635). In words: qHTS for inhibitors of CYP2D6 against the NCATS DSHEA and TCM libraries (AID 1919972). Also: potency is read from the fitted curve at half-maximal effect. In a few lines: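 Luminescent P450-Glo read-out of CYP2D6 turnover of a luciferin substrate after NADPH-driven reaction of 30-45 min at room temperature. Compounds were first preincubated 15 min with enzyme at titrated concentrations; quinidine was the intraplate control.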
Cytochrome P450 2D6 (Homo sapiens), sequence (P10635 whole entry, looked up): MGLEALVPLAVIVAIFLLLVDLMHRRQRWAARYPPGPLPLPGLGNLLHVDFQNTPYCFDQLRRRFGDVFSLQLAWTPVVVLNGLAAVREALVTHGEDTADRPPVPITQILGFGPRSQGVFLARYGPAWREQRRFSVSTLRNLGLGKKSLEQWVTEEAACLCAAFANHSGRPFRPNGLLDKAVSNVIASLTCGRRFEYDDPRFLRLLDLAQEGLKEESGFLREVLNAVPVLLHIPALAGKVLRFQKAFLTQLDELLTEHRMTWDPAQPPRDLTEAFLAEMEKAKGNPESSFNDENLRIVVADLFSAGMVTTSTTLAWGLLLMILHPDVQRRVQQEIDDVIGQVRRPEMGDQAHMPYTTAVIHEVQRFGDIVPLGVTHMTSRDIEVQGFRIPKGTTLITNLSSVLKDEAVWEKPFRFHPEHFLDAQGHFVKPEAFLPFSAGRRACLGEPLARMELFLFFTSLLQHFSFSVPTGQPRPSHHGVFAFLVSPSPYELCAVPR
For orientation: Quantitative high-throughput screening tests each substance at several concentrations.

The target of assay [7] is Cytochrome P450 2C9 (Homo sapiens) (UniProt P11712). The experiment in a line: qHTS for inhibitors of CYP2C9 against the NCATS DSHEA and TCM libraries (AID 1919973). Also: potency is read from the fitted curve at half-maximal effect. The procedure, abridged:
as §2

Assay [8] addresses Cytochrome P450 2C19 (Homo sapiens) (UniProt P33261). In words: qHTS for inhibitors of CYP2C19 against the NCATS DSHEA and TCM libraries (AID 1919974).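 Also: luminescence from luciferin released by CYP2C19 oxidation of a pro-luciferin substrate.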 Also: potency is read from the fitted curve at half-maximal effect. The procedure, abridged:
as §2

Assay [9] can be described thus: KB-3-1 P-gp reporter qHTS against the NCATS DSHEA and TCM libraries (AID 1919975). Also: 0% is about no effect. In a few lines: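 KB-3-1 parental line, 1536-well qHTS: cells seeded, ~4 h attachment, pintool compound addition, ~72 h at 37C, then CellTiter-Glo, 30 min RT, luminescence. Concentration-response format.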
For assay [10], the target named is Cytochrome P450 1A2 (Homo sapiens) (UniProt P05177). In words: qHTS for inhibitors of CYPIA2 against the NCATS DSHEA and TCM libraries (AID 1919976). Also: potency is read from the fitted curve at half-maximal effect. The procedure, abridged: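 CYP1A2 + luciferin substrate, 100 mM KPO4-type buffer; cmpd 15 min RT; 1x NADPH regen, 30-45 min RT dark; detection reagent 30 min RT; luminescence. Minus-enzyme wells as background; furafylline intraplate control.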
Cytochrome P450 1A2 (Homo sapiens), sequence (P05177 whole entry, looked up): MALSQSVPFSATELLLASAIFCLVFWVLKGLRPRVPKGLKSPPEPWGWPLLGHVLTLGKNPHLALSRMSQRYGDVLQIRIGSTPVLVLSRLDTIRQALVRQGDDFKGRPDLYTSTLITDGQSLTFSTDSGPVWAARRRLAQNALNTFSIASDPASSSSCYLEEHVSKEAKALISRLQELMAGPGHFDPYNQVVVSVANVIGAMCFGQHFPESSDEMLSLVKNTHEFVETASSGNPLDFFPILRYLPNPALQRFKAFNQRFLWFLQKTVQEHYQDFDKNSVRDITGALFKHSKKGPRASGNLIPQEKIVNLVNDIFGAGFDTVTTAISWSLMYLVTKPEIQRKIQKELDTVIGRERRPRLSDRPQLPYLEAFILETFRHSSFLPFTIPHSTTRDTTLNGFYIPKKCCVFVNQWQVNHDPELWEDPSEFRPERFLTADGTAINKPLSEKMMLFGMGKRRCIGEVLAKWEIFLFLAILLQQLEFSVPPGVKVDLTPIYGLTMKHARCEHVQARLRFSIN

The nature of assay [11]: qHTS Counterscreen for compound interference against the NCATS DSHEA and TCM libraries (AID 1919978).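 Also: compounds preincubated with 1 µM D-luciferin or buffer before detection reagent; % of control where 0% means no effect.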 To be noted: firefly luciferase detection reagent interference, luminescence. In a few lines: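 Compounds, titrated from 19.5 nM to 39.8 uM final, were pinned onto 1 uM D-luciferin or plain 100 mM potassium phosphate. After 15 min at room temperature, luciferin detection reagent was added for 30 min before the luminescence read.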

Assay [12] can be described thus: Dual reporter qHTS for agonist of Pregnane X Receptor (hPXR) against the NCATS DSHEA and TCM libraries: Fluorescence readout (AID 1920058). Also: 0% is about no effect. In a few lines:
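HepG2 hPXR-Luc, 2000 cells/well, 5 h attach; cpds ~24 h, 37 °C/5% CO2; CellTiter-Fluor 1 h; fluor. Ex/Em 405/540 nm = viability.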

Assay [13] has as its target Nuclear receptor subfamily 1 group I member 2 (Homo sapiens) (UniProt O75469). In words: Dual reporter qHTS for antagonist of Pregnane X Receptor (hPXR) against the NCATS DSHEA and TCM libraries: Luminescence Readout (AID 1920060). Also: 0% is about no effect. The procedure, abridged:
(§3)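 Rifampicin-stimulated (2 uM final) hPXR-luciferase HepG2 cells were treated for 24 h with DSNP/TCM substances. Viability came from CellTiter-Fluor fluorescence, reporter activity from ONE-Glo luminescence.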

The target is the same in assay [14]. The experiment in a line: Dual reporter qHTS for agonist of Pregnane X Receptor (hPXR) against the NCATS DSHEA and TCM libraries: Luminescence readout (AID 1920059). Also: 0% is about no effect. In a few lines: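 hPXR-Luc HepG2 cells, 2000/well in 5% charcoal-stripped FBS medium, attached 5 h, then exposed 24 h at 37C to compounds. Viability by CellTiter-Fluor, then luciferase luminescence with ONE-Glo.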

Assay [15] in a line: Dual reporter qHTS for antagonist of Pregnane X Receptor (hPXR) against the NCATS DSHEA and TCM libraries: Fluorescence Readout (AID 1920061). Also: 0% is about no effect. The procedure, abridged: as §3
Assay [16] has as its target Glucocorticoid receptor (Homo sapiens) (UniProt P04150). In words: GR-GFP Redistribution (AID 450;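 active = compounds whose dose series gives a full or clear partial fitted curve of increased nuclear translocation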; also: potency is read from the fitted curve at half-maximal effect). To be noted: U2OS GR-GFP nuclear translocation, laser cytometry, 2 h.
The target is the same in assay [17]. The experiment in a line: GR-EFC Redistribution (AID 451; calls by dose curve; also: potency is read from the fitted curve at half-maximal effect). The settings on record: CHO-K1 GR-EFC translocation, beta-gal luminescence, 2 h. The procedure, abridged:
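CHO-K1 cells expressing nuclear EA and GR-ED fragments of b-gal; compounds titrated up to 46 uM final, 2 h at 37 C. GR nuclear translocation read as complemented b-gal luminescence after 1 h RT detection.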

The target of assay [18] is Ubiquitin carboxyl-terminal hydrolase 1 (Homo sapiens) (UniProt O94782). The experiment in a line: Inhibitors of USP1/UAF1: Pilot qHTS (AID 504865). Also: nearly all actives have a fitted effect of over 35% in size. Also: potency is read from the fitted curve at half-maximal effect. In a few lines:
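In 50mM HEPES pH 7.8 containing 0.5mM EDTA, 1mM TCEP, 0.1 mg/ml BSA and 0.01% Tween-20, 1nM USP1/UAF1 is exposed to compound for 15 min, then Ub-Rho (150nM final) is added and fluorescence is read over time.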

Assay [19] is described as follows: Stat Signaling Pathway (AID 446; active = well fitted curve in either direction with a large enough effect, not every such curve was filed as active;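 also: ME-180 cervical cancer cells given 40 pM IL-6 alongside compound; SIE-controlled beta-lactamase reporter measured as 460/530 nm FRET emission ratio; % is scaled to controls: 0 for no effect and ±100 for the full control effect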). The procedure, abridged: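 IL-6/STAT signaling read in ME-180 cells via an SIE beta-lactamase reporter. Stimulus was 40 pM IL-6 (its AC50) for 5 hrs, so both activation and inhibition register.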
The target of assay [20] is Mitogen-activated protein kinase 10 (Mus musculus) (UniProt Q61831). In words: JNK3 AlphaScreen Assay (AID 530; active = well fitted curve in either direction with a large enough effect, not every such curve was filed as active;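 also: kinase came from lysate of stimulated human HepG2 cells; signal reports phosphorylation of biotinylated GST-cJun 1-79 at Ser73 with 10 µM ATP; series mostly up to about 57 µM; % is scaled to controls: 0 for no effect and ±100 for the full control effect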). In a few lines:
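Pre-activated (IL-1β/TNFα) JNK3 in HepG2 lysates phosphorylates biotin-GST-cJun(1-79), 10 uM ATP; anti-phospho-cJun(Ser73) AlphaScreen read at room temperature, pH 7.6 Tris buffer. Compounds pre-incubated 15 min as titrations.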

Unmarked numbers belong to inactive results. Results filed as inconclusive are left out. Calls of active or inactive are those of the source. Unless noted, calls follow the shape of the dose curve; as a rule, active = well fitted curve in the direction sought with a large enough effect; inconclusive = small, poorly fitted or top-dose-only effect, or another doubt; inactive = no such curve, though single readings can be large; an effect the other way counts as inactive or inconclusive.

Nuclear receptor subfamily 1 group I member 2 (Homo sapiens), sequence (O75469 whole entry, looked up): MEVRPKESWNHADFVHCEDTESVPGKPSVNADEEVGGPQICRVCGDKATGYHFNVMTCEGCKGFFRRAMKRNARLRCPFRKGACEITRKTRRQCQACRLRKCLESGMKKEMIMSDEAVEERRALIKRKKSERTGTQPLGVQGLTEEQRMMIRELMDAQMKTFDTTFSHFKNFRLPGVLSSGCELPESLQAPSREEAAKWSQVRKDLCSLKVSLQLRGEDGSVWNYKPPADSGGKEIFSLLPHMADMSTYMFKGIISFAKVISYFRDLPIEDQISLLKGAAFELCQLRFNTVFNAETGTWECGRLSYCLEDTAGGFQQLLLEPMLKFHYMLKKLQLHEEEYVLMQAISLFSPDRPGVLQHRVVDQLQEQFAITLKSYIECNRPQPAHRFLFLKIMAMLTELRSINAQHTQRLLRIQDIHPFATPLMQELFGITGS
Cytochrome P450 2C19 (Homo sapiens), sequence (P33261 whole entry, looked up): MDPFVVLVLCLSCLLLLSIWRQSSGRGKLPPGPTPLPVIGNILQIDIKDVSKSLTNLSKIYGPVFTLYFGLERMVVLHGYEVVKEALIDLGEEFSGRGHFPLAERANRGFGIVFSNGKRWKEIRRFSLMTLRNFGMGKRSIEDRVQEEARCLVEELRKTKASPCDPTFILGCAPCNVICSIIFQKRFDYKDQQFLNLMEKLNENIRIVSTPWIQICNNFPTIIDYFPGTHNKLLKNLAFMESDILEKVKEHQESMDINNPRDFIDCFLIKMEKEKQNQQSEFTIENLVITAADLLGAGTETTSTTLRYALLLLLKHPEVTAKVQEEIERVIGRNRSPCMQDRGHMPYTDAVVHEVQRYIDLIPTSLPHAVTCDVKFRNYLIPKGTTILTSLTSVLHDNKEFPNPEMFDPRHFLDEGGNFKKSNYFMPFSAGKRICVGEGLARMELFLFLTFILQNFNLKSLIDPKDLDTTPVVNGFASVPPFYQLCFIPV
Cytochrome P450 2C9 (Homo sapiens), sequence (P11712 whole entry, looked up): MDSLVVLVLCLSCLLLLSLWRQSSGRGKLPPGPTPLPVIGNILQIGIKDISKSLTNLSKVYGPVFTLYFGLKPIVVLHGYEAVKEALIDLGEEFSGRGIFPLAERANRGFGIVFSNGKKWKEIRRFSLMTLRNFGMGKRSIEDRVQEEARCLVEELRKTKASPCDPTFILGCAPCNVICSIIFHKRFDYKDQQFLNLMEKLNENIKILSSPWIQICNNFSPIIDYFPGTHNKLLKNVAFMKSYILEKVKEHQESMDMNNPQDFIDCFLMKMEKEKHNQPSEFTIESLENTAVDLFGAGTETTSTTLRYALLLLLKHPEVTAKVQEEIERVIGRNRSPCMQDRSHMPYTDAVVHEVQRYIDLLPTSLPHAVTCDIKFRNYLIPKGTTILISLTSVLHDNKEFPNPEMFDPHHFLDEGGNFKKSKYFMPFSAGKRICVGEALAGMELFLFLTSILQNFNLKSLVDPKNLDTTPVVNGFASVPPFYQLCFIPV
Cytochrome P450 3A4 (Homo sapiens), sequence (P08684 whole entry, looked up, canonical isoform): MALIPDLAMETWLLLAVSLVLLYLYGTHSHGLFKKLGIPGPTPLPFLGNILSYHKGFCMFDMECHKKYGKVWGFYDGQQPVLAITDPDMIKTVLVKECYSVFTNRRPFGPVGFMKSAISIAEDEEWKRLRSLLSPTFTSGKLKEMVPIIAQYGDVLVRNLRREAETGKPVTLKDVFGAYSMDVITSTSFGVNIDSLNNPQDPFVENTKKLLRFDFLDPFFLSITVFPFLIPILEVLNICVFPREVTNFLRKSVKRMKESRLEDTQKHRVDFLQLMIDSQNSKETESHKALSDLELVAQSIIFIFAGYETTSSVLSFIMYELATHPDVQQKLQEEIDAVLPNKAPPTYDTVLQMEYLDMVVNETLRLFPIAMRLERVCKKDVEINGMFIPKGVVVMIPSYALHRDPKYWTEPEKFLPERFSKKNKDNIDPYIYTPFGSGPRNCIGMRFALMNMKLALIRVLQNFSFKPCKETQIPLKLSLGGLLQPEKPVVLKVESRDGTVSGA
Glucocorticoid receptor (Homo sapiens), sequence (P04150 whole entry, looked up): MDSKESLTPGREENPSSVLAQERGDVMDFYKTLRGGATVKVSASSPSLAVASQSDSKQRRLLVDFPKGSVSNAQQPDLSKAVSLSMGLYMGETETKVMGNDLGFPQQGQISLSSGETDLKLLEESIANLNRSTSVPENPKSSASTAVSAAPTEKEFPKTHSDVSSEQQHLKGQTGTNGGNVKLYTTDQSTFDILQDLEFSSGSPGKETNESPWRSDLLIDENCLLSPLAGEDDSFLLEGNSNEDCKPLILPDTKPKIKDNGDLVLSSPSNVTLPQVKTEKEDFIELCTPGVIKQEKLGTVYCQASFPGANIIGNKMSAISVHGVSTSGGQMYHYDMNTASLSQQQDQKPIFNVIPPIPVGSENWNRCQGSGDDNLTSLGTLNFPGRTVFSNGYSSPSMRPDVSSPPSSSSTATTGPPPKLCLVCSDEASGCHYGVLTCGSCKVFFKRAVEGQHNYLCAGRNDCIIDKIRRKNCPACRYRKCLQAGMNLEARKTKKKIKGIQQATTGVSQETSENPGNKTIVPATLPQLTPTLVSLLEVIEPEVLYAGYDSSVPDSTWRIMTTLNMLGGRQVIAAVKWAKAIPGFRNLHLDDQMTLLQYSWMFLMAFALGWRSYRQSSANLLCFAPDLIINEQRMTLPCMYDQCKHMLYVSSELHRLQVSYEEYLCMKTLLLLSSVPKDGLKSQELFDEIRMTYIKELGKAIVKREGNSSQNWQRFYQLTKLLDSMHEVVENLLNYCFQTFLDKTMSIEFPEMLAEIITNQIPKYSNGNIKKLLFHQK
Ubiquitin carboxyl-terminal hydrolase 1 (Homo sapiens), sequence (O94782 whole entry, looked up): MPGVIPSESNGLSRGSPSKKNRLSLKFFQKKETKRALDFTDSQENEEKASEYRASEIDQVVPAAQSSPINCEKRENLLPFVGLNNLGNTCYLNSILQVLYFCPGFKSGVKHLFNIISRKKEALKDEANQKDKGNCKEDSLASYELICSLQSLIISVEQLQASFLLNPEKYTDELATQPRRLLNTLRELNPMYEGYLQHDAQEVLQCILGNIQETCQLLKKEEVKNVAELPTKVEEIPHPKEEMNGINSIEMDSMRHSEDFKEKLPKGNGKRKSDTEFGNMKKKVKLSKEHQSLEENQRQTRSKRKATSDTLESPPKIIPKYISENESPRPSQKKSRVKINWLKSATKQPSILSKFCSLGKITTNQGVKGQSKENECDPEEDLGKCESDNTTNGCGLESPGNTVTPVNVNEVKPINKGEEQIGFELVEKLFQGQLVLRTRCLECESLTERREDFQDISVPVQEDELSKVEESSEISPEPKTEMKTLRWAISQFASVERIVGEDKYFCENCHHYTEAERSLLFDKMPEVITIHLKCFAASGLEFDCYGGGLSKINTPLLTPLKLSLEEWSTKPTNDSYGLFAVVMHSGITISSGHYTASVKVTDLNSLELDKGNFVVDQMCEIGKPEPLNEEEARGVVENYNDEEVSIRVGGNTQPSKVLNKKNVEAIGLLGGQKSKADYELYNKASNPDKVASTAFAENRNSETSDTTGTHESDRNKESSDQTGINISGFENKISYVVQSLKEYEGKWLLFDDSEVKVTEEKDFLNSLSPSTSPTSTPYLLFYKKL

Consider `C[C@@H]1O[C@@H](OC[C@H]2OC(Oc3c(-c4ccc(O)c(O)c4)oc4cc(O)cc(O)c4c3=O)[C@H](O)[C@@H](O)[C@@H]2O)[C@H](O)[C@H](O)[C@H]1O` (some centres not stated), for which the compound was classed as inactive in [1], in [2], in assay [3], in assay [4], in [9] and in assay [12]. Besides, the call in assay [13] was inactive. Also, the Potency entry in [5], in assay [6], in assay [7], in assay [8] and in assay [10] was “inactive” each time. The max response in [11] is -2.59%.
Consider `CN(CC(=O)O)C(=N)N`, for which the compound was classed as inactive in assay [1], in assay [2], in [3], in assay [4], in [9] and in assay [12]. Also, the compound was classed as inactive in assay [13] and in assay [15]. Also, the Potency entry in [5], in assay [6], in assay [7], in [8], in [10] and in assay [14] was “inactive” each time. Besides, the max response in assay [11] is -1.47%.
`CCCCCCC/C=C/C(=O)CCc1ccc(O)c(OC)c1`: the compound was called inactive in [1], in [2], in assay [3], in assay [4], in assay [9] and in assay [12]. The compound was called inactive in assay [13] and in [15]. Also, the Potency in [5] was 14.1 µM (active); in [6], 10 µM (active); in [7], 25.1 µM (active); in assay [8], 6.31 µM (active); in assay [10], 25.1 µM (active). Besides, the max response in assay [11] was 6.04%.
Regarding `COc1ccc(-c2nc3cnc(Oc4cccc(Cl)c4)nc3n(C[C@H]3CCCO3)c2=O)cc1`, the Potency in [16] was over 9.22 µM; in [17], over 46 µM. Further, in assay [18], the Potency entry was “inactive”.
With `N#Cc1cccc(-c2ccc3ncnc(NCc4cccs4)c3c2)c1`, the outcome in [19] was inactive. Besides, the Potency was over 46 µM in assay [16], over 46 µM in [17] and 22.4 µM (active) in assay [18]. Further, the Potency entry in assay [20] is “inactive”.
On to `COc1ccccc1CNc1nc(-c2ccoc2)nc2ccccc12`, for which, in assay [19], the compound was called inactive. Besides, in [16], the Potency is over 46 µM. For the same compound, the Potency entry in [20] and in assay [18] was “inactive” each time.
`COc1ccc2[nH]cc(CCNc3cc(-c4ccccc4OC)ncn3)c2c1`: in assay [19], the call was inactive. Further, the Potency in [16] and in assay [17] was over 46 µM in each case. The Potency entry in assay [20] and in [18] was “inactive” each time.
With `CN(C)c1nc(-c2cccc(C#N)c2)nc2ccccc12`, the call in [19] was inactive. Moreover, the Potency in assay [16] and in [17] was over 46 µM each time. Also, the Potency entry in [18] is “inactive”.
In the case of `CC1(C)C2CCC1(C)C(O)C2` (configuration not stated), the compound was classed as inactive in assay [1], in [2], in assay [3], in assay [4], in [9] and in assay [12]. The outcome in assay [13] and in [15] was inactive. The Potency result in assay [5], in assay [6], in assay [7], in [8] and in assay [10] was “inactive” each time. For the same compound, in assay [11], the max response is 1.58%.
As to `OCCc1ccc(O)cc1`, the compound was called inactive in assay [1], in assay [2], in assay [3], in assay [4], in [9] and in [12]. Further, the compound was classed as inactive in assay [13] and in assay [15]. The Potency result in [5], in [6], in assay [7], in assay [8], in assay [10] and in assay [14] was “inactive” each time. The max response in [11] is -3.57%.
